# NS1 inh: inhibitors of influenza NS1 protein function; Potency, µM (series often up to 46.1 µM), inactives show top-dose activity, positive = more growth; 0.4% of 270,000 active; AID 2326; calls by dose curve; also: actives are rising curves; nearly all actives have a fitted effect of over 50% in size
#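 Recovery from NS1-induced slow growth read by OD600 in budding yeast switched to galactose assay medium (pH 6.0, -URA) at 1:100 dilution. Compound 23 nl per well; the matching strain lacking NS1 serves as control.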
# Pf growth 96h: P. falciparum growth inhibition at 96 hour, primary screen for plastid delayed-death inhibitors; P. falciparum luciferase reporter growth, 96 h; Potency, µM (highest dose often 28.7 µM), for the others: top-dose activity change, negative = inhibition, most hits filed as inhibitors; 6.9% of 320,000 active; AID 504834; also: % is scaled to controls: 0 for no effect and ±100 for the full control effect
#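 Two-generation exposure (96 h) targets delayed-death phenotype. Reporter parasites carrying integrated firefly luciferase, in red cells at 2% hematocrit and 0.05% parasitemia final, kept at 37 C, 5% CO2; luminescence loss indicates inhibition.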
# SARS PLpro yeast: inhibitors of SARS-CoV papain-like protease in yeast. S. cerevisiae expressing SARS-CoV PLpro, growth rescue. Potency, µM (doses to about 32.9 µM), without a hit: at the top dose activity, positive = growth rescue, actives largely listed as activators. 0.19% of 330,000 active; calls by dose curve; also: 0% is about no effect; nearly all actives have a fitted effect of over 55% in size
# RE007 growth inh: less growth of the S. pombe RE007 Vpr strain; S. pombe RE007 Vpr strain, BacTiter-Glo ATP luminescence, 24 h; 0.21% of 360,000 active; AID 651644; Potency, µM (doses to about 92.2 µM), inactives show top-dose activity change, negative = less growth, actives largely listed as inhibitors; active = well fitted falling curve with a large enough effect; inconclusive = small, poorly fitted or top-dose-only effect; inactive = no such curve, though single readings can be large or run the other way; also: % is scaled to controls: 0 for no effect and ±100 for the full control effect; nearly all actives have a fitted effect of over 50% in size
#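 Fission yeast strain RE007, carrying one chromosomally integrated HIV-1 vpr copy, was seeded at OD 0.01 in PMG+AL medium with 23 nL pinned compound. After 24 h at 30 °C and 99% humidity, viability was read by BacTiter-Glo luminescence.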
# Pf growth 48h: P. falciparum growth inhibition at 48 hours (one generation). P. falciparum luciferase growth in erythrocytes, 48 h. Potency, µM (top dose mostly 28.7 µM), without a hit: top-dose activity change, negative = inhibition, hits mostly inhibitors. 5.9% of 310,000 active. AID 504832; also: % is scaled to controls: 0 for no effect and ±100 for the full control effect
#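 First compound was added to culture medium, then infected red cells at 0.1% parasitemia and 2% hematocrit (final). After incubation at 37 C under 5% CO2, luciferase detection reagent was dispensed and light output recorded.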
# Active calls of the source: *; ? = inconclusive; nt = not tested or not shown; [ ] = another dose, or the depositor's remark. Shown are actives, neighbours in structure and some others; about 9.5% of the full set was active somewhere. Unless noted, calls follow the shape of the dose curve; as a rule, active = well fitted inhibition curve with a large enough effect; inconclusive = small, poorly fitted or top-dose-only effect, or another doubt; inactive = no such curve, though single readings can be large or run the other way. Potency is read from the fitted curve at half-maximal effect.
SMILES,NS1 inh,Pf growth 96h,SARS PLpro yeast,RE007 growth inh,Pf growth 48h
Cc1ccn2c(=O)nc(SCC(=O)NCCc3ccccc3)nc2c1,nt,7%,2%,1%,13%
Cc1ccc(S(=O)(=O)N2CCCCC2)cc1NC(=O)C1CC(=O)N(Cc2ccccc2)C1 (stereo unspecified),-5%,-30%,3%,8%,?
COc1ccc(C(C(=O)NC2CCCCC2)N(C(=O)c2cccs2)c2ccc3c(c2)OCO3)cc1 (stereo unspecified),20%,?,3%,9%,?
Cc1ccc2nc(-c3ccccc3)cc(C(=O)N3CCN(c4ccccc4O)CC3)c2c1,nt,?,0%,-28%,10µM*
COc1ccc(C2CC(=O)C3=C(C2)Nc2ncnn2C3c2ccccc2C)c(OC)c1 (stereo unspecified),-33%,8.3µM*,5%,-13%,7.4µM*
COC(=O)C1(Cc2cc(-c3cccnc3)no2)CCN(C(=O)OC(C)(C)C)CC1,-55%,10µM*,-12%,2%,?
N#Cc1nc(-c2ccc(F)cc2)oc1NCCCn1ccnc1,nt,-29%,-1%,nt,-17%
COc1cccc(C#Cc2c(C=O)n(C)c3ccccc23)c1,nt,?,10%,-9%,13µM*
CCOC(=O)c1c(S(=O)(=O)NCC(=O)Nc2cccc(C)c2)c(C)n(C)c1C,14%,4.1µM*,0%,-3%,-25%
O=C(CC[C@H]1O[C@@H](n2ccc(=O)[nH]c2=O)[C@H](O)[C@@H]1O)NCC1CCCO1 (stereo partly specified),nt,nt,nt,1%,nt
CCNC(=O)NC(=O)COC(=O)c1cccc(S(=O)(=O)N2CC3(C)CC2CC(C)(C)C3)c1 (stereo unspecified),nt,0%,-2%,3%,-5%
CN1CC(=O)N2C(c3ccc(Cl)cc3)c3[nH]c4ccccc4c3C[C@H]2C1=O (stereo partly specified),2%,13µM*,2%,9%,8.3µM*
CNC(=O)C[C@@H]1C(=O)N(c2ccc(Br)cc2)CC1(C)C,nt,nt,nt,18%,nt
Cc1cc(C)c(C)c(C(=O)C(=O)c2ccccc2)c1,nt,nt,nt,-1%,nt
Cc1cc(Br)cn2c(Cc3cccc(F)c3)c(-c3ccc(C#N)cc3)nc12,nt,nt,nt,5%,nt
CCOC(=O)CC(=O)CSc1nc2c(C)c(C)ccc2cc1C,12%,17%,-11%,-15%,nt
O=C(NC1CCCC1)C1CCCN1S(=O)(=O)c1cccc2cccnc12 (stereo unspecified),-3%,-27%,0%,-4%,nt
CC1=CC(C)C2(COC(=O)Nc3ccccc3)COC(C)C1C2C (stereo unspecified),-8%,?,-2%,16%,?
CCNc1ncnc2[nH]ncc12,nt,nt,nt,-11%,nt
O=c1c(-c2cccs2)nc2ccccc2n1C(c1ccccn1)c1nc2ccccc2[nH]1 (stereo unspecified),nt,nt,nt,-9%,nt
O=C(O)Cc1ccc(C(=O)c2cccs2)s1,4%,10µM*,7%,11%,18%
Cn1c(CNC(=O)c2cccs2)nnc1SCC(=O)Nc1ccc(Cl)cc1,-11%,?,19%,-6%,12µM*
Cc1cc(C(=O)N2CCC2(C)C(=O)O)nn1C(C)(C)C (stereo unspecified),nt,nt,nt,5%[18.4 µM],nt
CCOc1cc(/C=C2/SC(=Nc3ccccc3)N(Cc3cccnc3)C2=O)ccc1OCC#N,8%,2.1µM*,3%,2%,?
COc1ccc(CC(=O)NCCc2ccc(S(N)(=O)=O)cc2)cc1,0%,-30%,1%,8%,nt
SMILES,NS1 inh,Pf growth 96h,SARS PLpro yeast,RE007 growth inh,Pf growth 48h
Cn1c(SCC(=O)N2CCCC2)nc2ccccc21,nt,-3%,-2%,-10%,11%
CC[C@H](NC(=O)CC[C@H]1O[C@@H](n2cnc3c(NC(=O)c4ccccc4)ncnc32)[C@H](O)[C@@H]1O)c1ccccc1,nt,nt,nt,-5%,nt
COc1ccccc1N1CCN(Cc2ccc3c(c2)OCO3)CC1,nt,nt,nt,0%,nt
O=C(CCNC(=O)c1ccc(Br)cc1)NCC1COc2ccccc2O1 (stereo unspecified),-27%,48%,7%,21%,?
Cc1ccc(NCC(=O)N/N=C/c2c[nH]c3ccccc23)cc1,nt,?,0%,1%,?
CCCn1c(N)c(C(=O)CSc2nc(C)cs2)c(=O)n(C)c1=O,0%,9.3µM*,-3%,-3%,-21%
COc1ccc(CNC(=O)CSc2nc(-c3ccccc3)cc(-c3cccs3)c2C#N)cc1,-1%,6.6µM*,7%,-1%,nt
Cc1cc(NC(=O)CCC(=O)N(c2ccccc2)C(C(=O)NCC2CCCO2)c2cccnc2)no1 (stereo unspecified),-6%,10µM*,3%,20%,-1%
C=C(C)c1cccc(C(C)(C)NC(=O)Nc2ccc(OC)cc2)c1,nt,?,0%,2%,-23%[5.75 µM]
Cc1ccc(/C=C/C(=O)N2CCN(S(=O)(=O)c3ccc(C)c(C)c3)CC2)o1,-6%,5.9µM*,-33%,25%,?
Cc1ccc(Nc2nc3ccccc3[nH]2)nc1,-13%,?,19%,22%,3.3µM*
Cc1cc(NC(=O)/C=C/C(=O)N(CC(=O)NC2CCCC2)c2cccc3ccccc23)no1,nt,1%,2%,0%,10µM*
COc1ccc(NC(=O)CCCCCN2C(=O)[C@@H]3Cc4ccccc4CN3C2=O)cc1Cl,18%,12µM*,4%,-4%,-16%
O=S(=O)(NNc1ccc(F)cc1F)c1cccc(Cl)c1,-19%,11%,1%,106%,?
Clc1cccc(Cl)c1C[n+]1ccc2ccccc2c1,-1%,32%,-1%,4%,2.1µM*
Cc1ccc(-c2nc(CN3CCCCC3)cc(CN3CCCCC3)c2O)cc1,3%,?,-1%,-1%,0.83µM*

# Screening data as filed in PubChem.
